PHOSPHO1 inh: PubChem AID 1565; Phosphoethanolamine/phosphocholine phosphatase (Homo sapiens), Q8TCT1; recombinant PHOSPHO1, absorbance phosphatase assay; inhibition, % at 13.3 µM; 290,000 compounds, 1.1% hits; in the data active = inhibition above about 60%
aDG glyco act: activators of alpha-DG glycosylation, primary screen, uHTS, Pro5-aDG cells, AlphaScreen; activation, % at 10 µM; alpha-DG glycosylation AlphaScreen (IIH6); 0% Pro5, 100% B10-LARGE cell signal; 360,000 compounds, 0.22% hits; AID 624168, 2012;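 active = activation of at least 8% versus controls, or a plate z-score of at least 8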;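 note: Pro5 are CHO cells carrying HIG-tagged alpha-DG that lacks glycosylation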
ALR inh: inhibitors of human ALR sulfhydryl oxidase, primary screen, biochemical, H2O2 detection, HRP-luminol luminescence, single point | inhibition, % (concentration not given with the values) | FAD-linked sulfhydryl oxidase ALR (Homo sapiens), P55789 | 290,000 compounds, 3.8% hits | AID 485317, 2010 | purified ALR, DTT oxidation;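 active = mean replicate inhibition above about 79%, with every replicate also reaching it, limit read from the data; inconclusive = only one of the two criteria met; inactive = mean below limit and not every replicate reaching it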
Target sequence (P55789 whole entry, looked up): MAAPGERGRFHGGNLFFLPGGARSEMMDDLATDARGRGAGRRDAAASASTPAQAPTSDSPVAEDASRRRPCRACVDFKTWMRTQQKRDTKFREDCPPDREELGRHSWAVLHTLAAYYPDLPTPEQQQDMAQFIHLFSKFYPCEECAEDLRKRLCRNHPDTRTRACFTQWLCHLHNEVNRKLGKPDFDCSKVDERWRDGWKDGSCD
APOBEC3G inh: APOBEC3G DNA deaminase inhibitors, primary screen, biochemical, fluorescence, single-stranded DNA substrate, uHTS. DNA dC->dU-editing enzyme APOBEC-3G (Homo sapiens), Q9HC16. recombinant A3G, ssDNA deamination FAM/TAMRA fluorescence. inhibition, % at 20 µM. 330,000 compounds, 0.28% hits;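 active = inhibition of at least 40% at 20 µM, with no more than 30% in the related APOBEC3A deaminase screen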
APOBEC3A inh: APOBEC3A ssDNA deaminase inhibitors, primary screen, selectivity assay for APOBEC3G inhibitor project, biochemical, FAM/TAMRA oligo cleavage fluorescence; inhibition, % at 20 µM; recombinant A3A, FAM/TAMRA ssDNA deamination fluorescence; 330,000 compounds, 0.41% hits; DNA dC->dU-editing enzyme APOBEC-3A (Homo sapiens), P31941;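 active = at least 40% inhibition at 20 µM here, with at most 30% in a related deaminase screen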
Target sequence (P31941 whole entry, looked up): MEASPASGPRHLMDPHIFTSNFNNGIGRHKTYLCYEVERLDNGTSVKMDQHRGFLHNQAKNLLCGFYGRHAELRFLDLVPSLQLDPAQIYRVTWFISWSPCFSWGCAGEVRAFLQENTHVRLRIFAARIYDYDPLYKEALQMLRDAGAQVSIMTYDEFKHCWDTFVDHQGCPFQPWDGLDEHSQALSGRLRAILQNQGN
rCAG binder: binders of r(CAG) RNA repeats, primary screen, biochemical, fluorescence; r(CAG) RNA repeat, TO-PRO-1 dye displacement fluorescence; inhibition, % at 3 µM; 370,000 compounds, 1.3% hits; AID 651821, 2012;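 active = inhibition above the plate cutoff, the mean of all test compounds on that plate plus 3 SD, cut at about 35% in these data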;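 note: higher means more dye released from RNA so lower well fluorescence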
Hits are given with their value; i = inactive; ? = inconclusive; nt = not tested or not shown. Only some compounds are listed: those with a hit (about 5.4% of all), similar ones and a draw of the others.

SMILES | PHOSPHO1 inh | aDG glyco act | ALR inh | APOBEC3G inh | APOBEC3A inh | rCAG binder
O=C(CCCN1C(=O)/C(=C/c2ccccc2)SC1=S)Nc1ccccc1O | i | i | i | i | i | i
O=C(NCc1ccco1)c1ccc2sc([C@@H]3O[C@H](CO)[C@@H](O)[C@H]3O)nc2c1 | nt | i | nt | nt | nt | i
COc1cccc(-c2nc(CS(=O)CC(=O)O)c(C)o2)c1 (centres undefined) | i | i | 99.0 | i | i | i
O=c1c(-c2ccc(O)cc2)coc2c([C@@H]3O[C@H](CO)[C@@H](O)[C@H](O)[C@H]3O)c(O)ccc12 | nt | i | 98.7 | i | i | i
CCn1cc(CN2CCC(C(=O)Nc3ccc(Oc4ccccc4F)cc3)CC2)cn1 | nt | i | nt | nt | nt | i
CCOC(=O)c1c(N)sc2c1CCCC2 | i | i | i | i | i | i
COc1ccc(C(=O)C(=NNc2ccccc2)c2ccc(OC)cc2)cc1 | nt | i | nt | nt | nt | i
COc1ccccc1OCC(=O)OCC(=O)NC1CCCCC1 | nt | i | i | i | i | i
Cc1ccccc1-n1c(=S)[nH]c2nc3c(cc2c1=O)COC(C)(C)C3 | i | i | nt | i | i | i
COc1ccccc1NC(=O)c1ccc(N)cc1 | i | i | i | i | i | i
Nc1ccc(Sc2ccccc2CC(=O)O)cc1 | i | nt | 98.9 | i | i | nt
CCc1ccc(CNC(=O)C(=O)NCC2CCCO2)cc1 (centres undefined) | i | i | i | i | i | i
COc1ccc(C(=O)N2CCC(Oc3cccnc3)CC2)c(OC)c1 | nt | nt | nt | nt | nt | i
O=c1c(Cl)c(Cl)cnn1Cc1ccccc1Cl | i | nt | 95 | nt | nt | i
COC(=O)c1ccc(NC(=O)CSc2ccccc2)cc1 | i | i | i | i | i | i
O=C(COc1ccccc1)Nn1cnc2ccccc21 | 97 | i | i | i | i | i
CCOC(=O)C(C)Sc1nc2c(c(=O)[nH]c(=O)n2C)n1C/C=C(/C)Cl (centres undefined) | 65 | i | i | i | i | i
CCCCCCCCN1C(=O)[C@@H](CC(=O)NCC2CCCCC2)C[C@@]2(C(=O)OC)C1=C[C@H](C1CCCC1)O[C@@H]2C | nt | nt | nt | nt | nt | i
COC(=O)[C@]12C[C@H](CC(=O)N3CCC(c4ccccc4)CC3)C(=O)N(CCC3=CCCCC3)C1=C[C@H](C(C)(C)C)O[C@@H]2C | nt | nt | nt | nt | nt | i
CCOc1ccccc1C(O)C1=CC(=O)c2ccccc2C1=O (centres undefined) | nt | i | nt | nt | nt | 38
CCc1ccc(-c2nc(CS(=O)CC(=O)NCc3ccccc3)c(C)o2)cc1 (centres undefined) | i | i | 99 | i | i | i
COc1cc(NC(=S)NCc2cccnc2)cc(OC)c1OC | 63 | i | i | i | i | i
CC(=O)NC(c1ccc(Cl)cc1)c1c(O)ccc2ccc(O)cc12 (centres undefined) | i | i | 95.6 | i | i | i
COc1ccc([N+](=O)[O-])c(S(=O)(=O)c2ccc(Cl)cc2)n1 | i | i | 75.3 | i | i | i
CO/N=C/NC(=O)c1ccc([N+](=O)[O-])c(CS(=O)(=O)c2ccc(Cl)cc2)c1 | i | i | 100 | i | i | i
Cc1cc(C)nc(NS(=O)(=O)c2ccc(NC(=O)COc3ccccc3F)cc2)n1 | nt | i | i | i | i | i
O=C(CCl)c1ccc(Cc2ncc(C(F)(F)F)cc2Cl)s1 | 77 | i | nt | i | i | i
CN1CCN(c2ncnc3c2ncn3[C@H]2CN(Cc3ccc4c(c3)OCO4)C[C@@H](CO)O2)CC1 | nt | i | nt | nt | nt | i
CCn1cc(C(=O)N2CCN(c3ccc(F)cc3)CC2)c(=O)c2ccc(C)nc21 | nt | nt | nt | nt | nt | i
